The record followed here is PubChem BioAssay AID2012 (Sanford-Burnham Center for Chemical Genomics, 2009).

Out of some 290,000 compounds screened, about 2,700 (0.93%) were called active. The rule behind the calls is not given here. Shown is part of a subset that was picked to be rich in actives.

The experiment concerns the target Eukaryotic translation initiation factor 4H (Homo sapiens) (UniProt Q15056). The experiment is described as follows: eIF4H binding inhibition – biochemical, uHTS, fluorescence polarization, translation initiation inhibitor project, primary screen (AID 2012).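 Note: calls also rest on retests at 20 µM and on dose response follow-up.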 Particulars: eIF4H fluorescence polarization binding assay, stronger effect = higher value. On the technique in general: Fluorescence polarisation rises when a labelled molecule tumbles more slowly, as on binding a larger partner.

For `CCOC(=O)/C=c1\s/c(=C\c2ccccc2OC)c(=O)n1CC(=O)N1CCOCC1`, for the setting “at 35 µM”, the inhibition – broadly, the drop in the measured response relative to a control, in per cent – was 5.6% (inactive).
For `COc1ccc(CCNC(=O)CN(C)S(=O)(=O)c2ccc3nc(C)sc3c2)cc1OC`, where the note is “at 35 µM”, the inhibition is -3% (inactive).
With `CCCCc1nc2cc(C(=O)N3CCCCC3CCO)ccc2o1` (stereo not drawn), the inhibition (at 35 µM) was -1.1% (inactive).
The same measure, in the same setting: next, `Nc1c(C(=O)c2cccs2)sc2nsc(SCCN3CCCCC3)c12`: 47.9% (inactive).
As for `CCOc1cnc(C(=O)NNC(=O)c2ccccc2Br)o1`, the inhibition (at 35 µM) was 85.7% (active) and the inhibition (confirmation average, at 20 µM) was 95%.
`C/C(=N\Nc1ncc(Cl)cc1Cl)c1ccc(S(=O)(=O)NCc2ccco2)cc1`: under “at 35 µM”, the inhibition was -4.5% (inactive).
Still for that read-out and setting: then `COc1cc(C(=O)OCC(=O)NC(C)CCc2ccccc2)cc(OC)c1OC` (stereo not drawn), with 5.2% (inactive).
With `O=C(c1cccs1)N(C(=O)c1cccs1)c1ccccn1`, where the note is “at 35 µM”, the inhibition was -8.6% (inactive).
In the case of `CC(C)(C)C1C/C(=C/c2ccco2)C(=O)/C(=C/c2ccco2)C1` (stereo not drawn), the inhibition by setting is: (at 35 µM) 71.6% (active); (confirmation average, at 20 µM) 82.6%.
For `Cc1ccc(Cc2cnc(N)s2)o1`, the inhibition runs as follows: (at 35 µM) 65.8% (active); (confirmation average, at 20 µM) 93.7%.
In the case of `O=C(CCc1nnc2ccc(NCc3ccccc3Cl)nn12)NCC1CCN(C2CCCC2)C1` (stereo not drawn), where the note is “at 35 µM”, the inhibition is 13.5% (inactive).
Still for that read-out and setting: next, `O=C1CN(C(=O)c2ccccc2F)C(c2ccc(F)cc2)c2cc(F)ccc2N1` (stereo not drawn): -4.2% (inactive); `CCOc1ccc(NC(=S)N2CCC(NC(=O)c3ccccc3)CC2)cc1`: -8.9% (inactive); `Cc1ccc(NC2CCCN(C(=O)CCC3(C)CC3)C2)cc1C` (stereo not drawn): -6.4% (inactive).
Same read-out and setting: next, `Cc1cc(C)c2nc(-c3ccco3)cc(C(=O)O)c2c1`: 103% (active); `COc1cc(OC)c(NC(=O)C2CCCN2C(=O)OCc2ccccc2)cc1Cl` (stereo not drawn): -2% (inactive).
As to `Cc1ccc(-c2nn(-c3ccccc3)cc2/C=C2\SC(=S)N(CCCCCC(=O)O)C2=O)o1`, the inhibition reads like this: (at 35 µM) 78.9% (active); (confirmation average, at 20 µM) 68.5%.
Take `Cc1c(-c2ccccc2)nc(N)c(C#N)c1-c1cccs1`: the inhibition (at 35 µM) was 7.1% (inactive).
On the same count and under the same terms, next, `CC(C)NC(=O)C(=O)N/N=C/c1ccco1`: -8.2% (inactive); `Cc1cccc(NC(=O)/C=C/c2ccc3c(c2)OCO3)n1`: -2.1% (inactive); `CCc1nc(N2CCN(C(C)=O)CC2)c2c3c(sc2n1)CCCC3`: -5.1% (inactive).
On the same count and under the same terms, then `COC(=O)COc1ccc2c(=O)c(Oc3ccccc3Br)coc2c1`, with 5.6% (inactive); and `N#CC1=C(N)Oc2c(sc3ccccc23)C1c1ccco1` (stereo not drawn), with 74% (active).
Take `COc1ccccc1CNC(=O)[C@@H]1CCCN1C(=O)[C@@H]1Cc2ccccc2CN1C(=O)OC(C)(C)C`: where the note is “at 35 µM”, the inhibition is -6.3% (inactive).
The same measure, in the same setting: then `O=C(Nc1ccc(Cl)c(Cl)c1)c1ccccc1NC(=O)C1CC=CCC1C(=O)O` (stereo not drawn), with -5.2% (inactive); and `COc1ccc(CNS(=O)(=O)c2ccc(-c3cnc(C4CC4)o3)cc2)cc1`, with -9.2% (inactive).
The same measure, in the same setting: then `Cc1ccc(C)c(S(=O)(=O)N2CCN(C(=O)Nc3ccccc3)CC2)c1`, with 4.3% (inactive).
Still for that read-out and setting: then `CCc1ccc(Nc2ncc3c(n2)CC(c2ccco2)CC3=O)cc1` (stereo not drawn), with -4% (inactive); and `O=C(Nc1ccc(F)cc1)c1ccc(S(=O)(=O)NCc2cccnc2)cc1`, with 10.1% (inactive).
In the case of `Cc1nc2c(c(=O)n1Cc1ccco1)c1nc3ccccc3nc1n2Cc1ccccc1`, under “at 35 µM”, the inhibition is 68.6% (active).
Still for that read-out and setting: then `Cc1nn(Cc2ccccc2)c(C)c1NS(=O)(=O)c1ccccc1`, with -5.2% (inactive); and `Cc1cc(C)cc(NC(=O)CCN2C(=O)c3ccccc3C2=O)c1`, with -1.3% (inactive).
Same read-out and setting: then `CCOc1ccc(S(=O)(=O)Nc2ccc(OC)nc2)cc1`, with -8.8% (inactive); and `COc1ccc(-c2c(-c3ccc(OC)cc3O)nc(C)nc2C(F)(F)F)cc1`, with -5.5% (inactive); and `CCC(=O)Nc1ccc(C(=O)NNC(=O)c2ccc(Cl)cc2)cc1`, with 8% (inactive).
As for `O=C(O)Cn1c(Cc2ccccc2)nc2ccccc21`, the inhibition (at 35 µM) was -6.9% (inactive).
The same measure, in the same setting: next, `CN1/C(=c2/s/c(=C3/C(=O)N(c4ccccc4)NC3=Nc3ccccc3)n(C)c2=O)C(C)(C)c2ccccc21`: 75.5% (active); `CC(C)CN(CC(C)C)C(=O)CN1c2cccc3cccc(c23)S1(=O)=O`: -14.9% (inactive); `CCc1ccccc1S(=O)(=O)Cc1ccc(C(=O)NCCc2ccccc2)o1`: -13% (inactive).
The same measure, in the same setting: then `Cc1cccc(N=C2NC(=O)/C(=C/c3cn(C)c4ccccc34)S2)c1`, with 2.5% (inactive).
`c1coc(-c2nc3nc4ccccc4n3nc2-c2ccco2)c1`: the inhibition (at 35 µM) is 73.4% (active).
Still for that read-out and setting: then `O=[N+]([O-])c1ccccc1/C=C/CN1CCCC(CO)C1` (stereo not drawn), with -4.3% (inactive).
For the compound `Cc1c(OC(C)C(=O)N[C@@H](Cc2ccccc2)C(=O)O)ccc2c3c(c(=O)oc12)CCCC3` (stereo partly drawn), the inhibition (at 35 µM) is 5.5% (inactive).
On to `Cc1cc(C)nc(N/N=C/c2ccncc2)n1`, for which, for the setting “at 35 µM”, the inhibition was -8.8% (inactive).
On the same count and under the same terms, next, `Cc1ccccc1CN1CCC(C(=O)Nc2ccc(Oc3cccnc3)cc2)CC1`: -4.5% (inactive).
The same measure, in the same setting: next, `Cc1ccc(C(=O)Nc2nnc(-c3cccs3)s2)cc1C`: -2.7% (inactive).
Still for that read-out and setting: next, `O=C(N/C(=C\c1ccc([N+](=O)[O-])cc1)C(=O)N1CCOCC1)c1cccc(Br)c1`: 7.9% (inactive); `O=C(COc1ccc(Cl)cc1)Nc1ccccc1CO`: -15.9% (inactive).
Consider `Cc1cc(C)nc(S/C=C/C(=O)c2ccccc2)n1`, for which the inhibition (at 35 µM) was -7.4% (inactive).
